Screen size: about 140,000 compounds; about 2,100 (1.5%) were called active. The sample as a whole holds a higher share of actives than the screen did. Unmarked numbers belong to inactive results.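 The calls were made as follows: active = viability at or under a set limit, the compound median less 4 SD (cut at about 6% in these data); inactive = the rest.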

As usually defined, the viability is the share of living cells, or the viability signal relative to a control.

The nature of this test: primary screen for suppressors of beta-catenin knockout HCT116 cell growth, colon tumor, human (AID 818).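 Also: 0% = Hyamine 1622 control at 20 µM and 100% = untreated cell control.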 The conditions noted are these: CellTiter-Glo, 60 h, at 10 µM, stronger effect = lower value. A general note: In ATP-based viability assays light output follows the ATP content of the culture.
As to `CN(C)c1ccc(/C=C2\CC3C4CC=C5CC(O)CCC5(C)C4CCC3(C)C2=O)cc1` (stereo not given), the viability is 2.09% (active).

On to `C[N+]1(C)CCOC(O)(c2ccc(-c3ccc(C4(O)C[N+](C)(C)CCO4)cc3)cc2)C1` (stereo not given), for which the viability was 79.5%.

As to `Cc1ccc2c(c1)=C/C(=C\c1c(O)[nH]c(=O)[nH]c1=O)C(=O)N=2`, the viability was 82.4%.

Regarding `Cc1nn(Cc2ccccc2Cl)c(Cl)c1C(=O)OC(C(=O)NC(N)=O)C(C)C` (stereo not given), the viability is 83%.

For `Cc1cccc(OP(=O)(Oc2cccc(C)c2)OC(c2ccccc2)C(F)(F)F)c1` (stereo not given), the viability was 66.6%.

Source of the values: PubChem BioAssay AID818 (SRMLSC, 2007).
